Here are results for three compounds from PubChem BioAssay (EPA / NIEHS).

Read-out in experiment [1]: Interleukin-1 alpha (IL1a), IL1A (gene 3552)
The experiment can be described thus: BSK_KF3CT_IL1a: BioMAP Diversity Plus: KF3CT Assay for Interleukin-1 alpha (IL1a) Biomarker Activity (AID 2283070). The note with it: primary human keratinocytes with fibroblasts; actives raise or lower the signal. A digest of the protocol: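 Primary skin co-culture (keratinocytes, foreskin fibroblasts), 24 h exposure; ELISA for IL-1a; bidirectional curve fit vs DMSO.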

Read-out in experiment [2]: TIMP metallopeptidase inhibitor 2 (TIMP2), TIMP2 (gene 7077)
Kind of experiment: BSK_KF3CT_TIMP2: BioMAP Diversity Plus: KF3CT Assay for TIMP metallopeptidase inhibitor 2 (TIMP2) Biomarker Activity (AID 2283071). The settings on record: primary human keratinocytes with fibroblasts; actives raise or lower the signal. In short, it runs like this:
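ELISA readout of TIMP-2 in keratinocyte plus foreskin fibroblast co-cultures (human skin primary cells), 24 h post-dose. Gain or loss of signal fitted relative to DMSO.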

Read-out in experiment [3]: Transforming growth factor beta 1 (TGFb1), TGFB1 (gene 7040)
The experiment can be described thus: BSK_KF3CT_TGFb1: BioMAP Diversity Plus: KF3CT Assay for Transforming growth factor beta 1 (TGFb1) Biomarker Activity (AID 2283072). The settings on record: primary human keratinocytes with fibroblasts; actives raise or lower the signal. In short, it runs like this: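 Read-out: ELISA for TGF-b1 in keratinocyte/foreskin fibroblast human skin co-culture, 24 h after dosing; bidirectional curve fit vs DMSO baseline; gain or loss of signal scored.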

Read-out in experiment [4]: C-C motif chemokine 2 (Homo sapiens) (UniProt P13500)
The experiment can be described thus: BSK_KF3CT_MCP1: BioMAP Diversity Plus: KF3CT Assay for Monocyte Chemoattractant Protein 1 (MCP1/CCL2) Biomarker Activity (AID 2283073). The note with it: primary human keratinocytes with fibroblasts; actives raise or lower the signal. A digest of the protocol:
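ELISA read-out of MCP-1, 24 h post-dose, in primary human skin keratinocytes co-cultured with fibroblasts. Parallel SRB staining monitors cytotoxicity; changes fitted both directions relative to DMSO.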

Read-out in experiment [5]: Matrix Metallopeptidase 9 (MMP9), MMP9 (gene 4318)
Kind of experiment: BSK_KF3CT_MMP9: BioMAP Diversity Plus: KF3CT Assay for Matrix Metallopeptidase 9 (MMP9) Biomarker Activity (AID 2283074).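 On AC50: MMP9 protein level quantified by ELISA in the co-culture.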 The settings on record: primary human keratinocytes with fibroblasts; actives raise or lower the signal. A digest of the protocol:
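ELISA read-out of MMP-9 at 24 h post-dosing in a co-culture of human skin keratinocytes and foreskin fibroblasts. Gain or loss of signal was fitted in both directions against DMSO.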

Read-out in experiment [6]: urokinase plasminogen activator (uPA), PLAU (gene 5328)
The experiment can be described thus: BSK_KF3CT_uPA: BioMAP Diversity Plus: KF3CT Assay for urokinase plasminogen activator (uPA) Biomarker Activity (AID 2283075). The note with it: primary human keratinocytes with fibroblasts; actives raise or lower the signal. A digest of the protocol:
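Skin co-culture (keratinocytes + foreskin fibroblasts), human primary; 24 h post-dose; uPA by ELISA; gain/loss fit vs DMSO baseline.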

Read-out in experiment [7]: CD40, CD40 (gene 958)
Kind of experiment: BSK_LPS_CD40: BioMAP Diversity Plus: LPS Assay for CD40 Biomarker Activity (AID 2283076). The settings on record: primary human HUVEC with PBMC; actives raise or lower the signal. In short, it runs like this: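 In the LPS system of human endothelial cells with peripheral blood mononuclear cells, CD40 levels were read by ELISA 24 h post-treatment. Signal changes in either direction were fitted against the DMSO baseline, with parallel SRB protein staining.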

Read-out in experiment [8]: E-selectin (Homo sapiens) (UniProt P16581)
The experiment can be described thus: BSK_LPS_Eselectin: BioMAP Diversity Plus: LPS Assay for Eselectin Biomarker Activity (AID 2283077). The note with it: primary human HUVEC with PBMC; actives raise or lower the signal. A digest of the protocol:
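E-selectin ELISA on LPS-stimulated endothelial cell/PBMC co-cultures, read 24 h post-treatment; gains and losses fitted against DMSO. Parallel SRB staining (0.1% SRB after 10% TCA fixation, 560 nm) flags overt cytotoxicity.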

The nature of experiment [9]: BSK_LPS_SRB: Viability Assessment in the BioMAP Diversity Plus: LPS Assay (AID 2283079).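 Further: total protein by sulforhodamine B absorbance as a cytotoxicity measure; measured one day after compound addition.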 The settings on record: primary human HUVEC with PBMC. In short, it runs like this:
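SRB viability endpoint: cells fixed with 10% TCA, stained with 0.1% SRB, read at 560 nm, 24 h post-dose. HUVEC/PBMC co-culture; signal change in either direction scored relative to DMSO.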

Read-out in experiment [10]: Interleukin-1 alpha (IL1a), IL1A (gene 3552)
The experiment can be described thus: BSK_LPS_IL1a: BioMAP Diversity Plus: LPS Assay for Interleukin-1 alpha (IL1a) Biomarker Activity (AID 2283080). The note with it: primary human HUVEC with PBMC; actives raise or lower the signal. A digest of the protocol: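 Readout is IL-1a level by ELISA, 24 h post-dose, fitted as gain or loss relative to DMSO. System: LPS-activated human primary co-culture of vascular endothelium and peripheral blood mononuclear cells, with parallel SRB total-protein cytotoxicity.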

Read-out in experiment [11]: Monocyte Chemoattractant Protein-1 (MCP1), CCL2 (gene 6347)
Kind of experiment: BSK_LPS_MCP1: BioMAP Diversity Plus: LPS Assay for Monocyte Chemoattractant Protein-1 (MCP1) Biomarker Activity (AID 2283081).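 On AC50: secreted MCP-1 protein quantified by ELISA in culture supernatant.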 The settings on record: primary human HUVEC with PBMC; actives raise or lower the signal. In short, it runs like this:
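Secreted MCP-1 read by ELISA at 24 h post-dosing in an LPS-activated co-culture of endothelial cells with peripheral blood mononuclear cells. Fits run in both directions, DMSO as baseline; parallel SRB staining tracks overt cytotoxicity.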

The nature of experiment [12]: BSK_LPS_PGE2: BioMAP Diversity Plus: LPS Assay for Prostaglandin E2 (PGE2) Biomarker Activity (AID 2283082).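 On AC50: secreted prostaglandin E2 measured by ELISA in LPS-stimulated co-culture.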 The settings on record: primary human HUVEC with PBMC; actives raise or lower the signal. A digest of the protocol:
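ELISA read-out of PGE2 from human umbilical vein endothelial cells co-cultured with peripheral blood mononuclear cells under LPS, 24 h post-dose. Gain or loss of signal scored relative to DMSO baseline.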

Read-out in experiment [13]: Macrophage colony-stimulating factor (MCSF), CSF1 (gene 1435)
The experiment can be described thus: BSK_LPS_MCSF: BioMAP Diversity Plus: LPS Assay for Macrophage colony-stimulating factor (MCSF) Biomarker Activity (AID 2283083). The settings on record: primary human HUVEC with PBMC; actives raise or lower the signal. A digest of the protocol: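 Bidirectional fitting against DMSO was applied to M-CSF levels read by ELISA at 24 h post-dose. The system pairs human umbilical vein endothelium with peripheral blood mononuclear cells; parallel SRB staining tracked cytotoxicity.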

Read-out in experiment [14]: Tumor necrosis factor (Homo sapiens) (UniProt P01375)
The experiment can be described thus: BSK_LPS_TNFa: BioMAP Diversity Plus: LPS Assay for Tumour Necrosis Factor alpha (TNFa) Biomarker Activity (AID 2283085).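 On AC50: TNFa protein level quantified by ELISA in the co-culture.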 The note with it: primary human HUVEC with PBMC; actives raise or lower the signal. In short, it runs like this:
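HUVEC/PBMC co-culture, LPS-stimulated; 24 h post-dose; TNFa by ELISA; gain or loss of signal fitted bidirectionally vs DMSO baseline.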

Read-out in experiment [15]: Vascular cell adhesion molecule 1 (VCAM1), VCAM1 (gene 7412)
Kind of experiment: BSK_LPS_VCAM1: BioMAP Diversity Plus: LPS Assay for Vascular cell adhesion molecule 1 (VCAM1) Biomarker Activity (AID 2283086). The note with it: primary human HUVEC with PBMC; actives raise or lower the signal. A digest of the protocol:
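ELISA read-out of VCAM-1 at 24 h post-dosing in an LPS-driven HUVEC/PBMC primary human co-culture; gain or loss of signal fitted bidirectionally against DMSO baseline. Cytotoxicity tracked in parallel cultures by SRB total-protein staining.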

Read-out in the next experiment: CD38, CD38 (gene 952)
Kind of experiment: BSK_SAg_CD38: BioMAP Diversity Plus: SAg Assay for CD38 Biomarker Activity (AID 2283087). The note with it: primary human HUVEC with PBMC; actives raise or lower the signal. A digest of the protocol: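 Measures CD38 on a human endothelial/PBMC co-culture driven by SEB and TSST-1, 24 h after compound exposure, using ELISA with fluorescence detection; DMSO defines baseline for bidirectional curve fitting.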

Read-out in experiment [16]: CD40, CD40 (gene 958)
The experiment can be described thus: BSK_SAg_CD40: BioMAP Diversity Plus: SAg Assay for CD40 Biomarker Activity (AID 2283088). The note with it: primary human HUVEC with PBMC; actives raise or lower the signal. A digest of the protocol:
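CD40 is measured by fluorescence ELISA in an endothelial/PBMC primary human co-culture at 24 h post-dose. Fitting is bidirectional, DMSO baseline. Parallel SRB staining (560 nm) flags cytotoxicity.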

Read-out in the next experiment: CD69, CD69 (gene 969)
The experiment can be described thus: BSK_SAg_CD69: BioMAP Diversity Plus: SAg Assay for CD69 Biomarker Activity (AID 2283089). The settings on record: primary human HUVEC with PBMC; actives raise or lower the signal. In short, it runs like this: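 ELISA, fluorescence read-out: CD69 on human umbilical vein endothelial cell + PBMC co-culture, 24 h post-dosing. Gain or loss of signal fitted bidirectionally against DMSO baseline.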

Read-out in experiment [17]: Interleukin-8 (IL8), CXCL8 (gene 3576)
Kind of experiment: BSK_LPS_IL8: BioMAP Diversity Plus: LPS Assay for Interleukin-8 (IL8) Biomarker Activity (AID 2283078). The settings on record: primary human HUVEC with PBMC; actives raise or lower the signal. In short, it runs like this:
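ELISA read-out of IL-8 after 24 h chemical treatment of LPS-activated endothelial/PBMC human primary co-cultures. Changes either up or down relative to DMSO; overt cytotoxicity checked by sulforhodamine B staining in parallel wells.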

Read-out in experiment [18]: Tissue Factor, F3 (gene 2152)
The experiment can be described thus: BSK_LPS_TissueFactor: BioMAP Diversity Plus: LPS Assay for Tissue Factor Biomarker Activity (AID 2283084). The note with it: primary human HUVEC with PBMC; actives raise or lower the signal. In short, it runs like this:
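Compound was added to an endothelial cell/PBMC co-culture, and after 24 h tissue factor (CD142) was read by ELISA. Gain or loss of signal was fitted against a DMSO baseline, and parallel SRB staining (560 nm) tracked overt cytotoxicity.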

Broadly, the AC50 is the concentration at which the activity in the assay is half-maximal.

The source made the active and inactive calls. How the source made its calls: active means hit-call score of the fitted dose curve at least 0.9, where 1 is the maximum; inactive means score below 0.9.

E-selectin (Homo sapiens), sequence (P16581 whole entry, looked up): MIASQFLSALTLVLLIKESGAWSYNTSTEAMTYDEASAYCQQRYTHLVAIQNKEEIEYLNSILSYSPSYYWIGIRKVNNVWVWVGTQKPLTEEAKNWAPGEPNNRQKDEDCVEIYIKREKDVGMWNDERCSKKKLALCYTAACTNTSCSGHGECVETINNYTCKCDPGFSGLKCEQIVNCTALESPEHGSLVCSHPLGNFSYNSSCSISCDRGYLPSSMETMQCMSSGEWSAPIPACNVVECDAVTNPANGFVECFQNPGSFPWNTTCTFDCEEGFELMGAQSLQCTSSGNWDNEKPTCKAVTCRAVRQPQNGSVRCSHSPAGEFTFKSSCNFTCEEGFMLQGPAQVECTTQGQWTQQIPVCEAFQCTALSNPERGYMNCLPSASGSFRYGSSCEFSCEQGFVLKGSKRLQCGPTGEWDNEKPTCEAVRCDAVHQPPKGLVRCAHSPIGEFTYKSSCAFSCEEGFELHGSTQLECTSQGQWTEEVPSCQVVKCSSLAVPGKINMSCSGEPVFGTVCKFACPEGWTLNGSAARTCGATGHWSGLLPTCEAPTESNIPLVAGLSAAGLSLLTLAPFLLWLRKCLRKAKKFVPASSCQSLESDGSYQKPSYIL
Tumor necrosis factor (Homo sapiens), sequence (P01375 whole entry, looked up): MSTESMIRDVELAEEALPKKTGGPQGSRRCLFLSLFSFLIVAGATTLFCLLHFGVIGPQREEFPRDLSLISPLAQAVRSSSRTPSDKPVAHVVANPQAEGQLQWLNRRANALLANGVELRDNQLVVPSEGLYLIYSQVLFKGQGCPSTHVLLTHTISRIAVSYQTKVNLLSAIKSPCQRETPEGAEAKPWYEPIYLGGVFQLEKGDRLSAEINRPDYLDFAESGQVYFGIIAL

For the compound `c1ccc2c(c1)[nH]c1ccccc12`, the outcome in [1], in experiment [2], in experiment [3], in [4], in experiment [5] and in [6] was inactive. The outcome is “inactive” with CD40, CD40 (gene 958) [7]; “inactive” in [8]; “inactive” in [9]; “inactive” in experiment [10]; “inactive” in experiment [11]; “inactive” in experiment [12]. Besides, the outcome in [13] is “inactive”; in experiment [14] it was “inactive”; in [15], “inactive”; with CD38, CD38 (gene 952), “inactive”; with CD40, CD40 (gene 958) [16], “inactive”; in the experiment with CD69, CD69 (gene 969) it was “inactive”.

As for `C=C(C)C(=O)OCCCCCCCCCCCC`, the outcome in experiment [1], in experiment [2], in experiment [3], in experiment [4], in [5] and in [6] was inactive. Also, the outcome was “inactive” with CD40, CD40 (gene 958) [7]; “inactive” in experiment [8]; “inactive” in [17]; “inactive” in experiment [9]; “inactive” in experiment [10]; “inactive” in [11]. Besides, the outcome in [12] was “inactive”; in [13] it was “inactive”; in experiment [18] it was “inactive”; in experiment [15], “inactive”; with CD38, CD38 (gene 952), “inactive”; with CD69, CD69 (gene 969), “inactive”. Moreover, in experiment [14], the AC50 is 32.6 µM (active).

Consider `Oc1ccc(/C=C/c2cc(O)cc(O)c2)cc1`, for which the concentration at half-maximal activity (AC50) in experiment [1] was 3.97 µM (active); in experiment [2], 8.83 µM (active); in experiment [4], 20 µM (active); in experiment [5] it was 16 µM (active); in [9], 20 µM (active); in experiment [11], 20 µM (active). The half-maximal activity concentration (AC50) in experiment [12] was 2.5 µM (active). Also, the outcome in experiment [3] is “inactive”; in [6], “inactive”; with CD40, CD40 (gene 958) [7], “inactive”; in [8], “inactive”; in [17] it was “inactive”; in experiment [10], “inactive”. The outcome in [13] was “inactive”; in [14] it was “inactive”; in [15], “inactive”; with CD38, CD38 (gene 952), “inactive”; in the experiment with CD69, CD69 (gene 969) it was “inactive”.
